Assay results from PubChem BioAssay.
Several values for one entry are separate records, joined by “and”; a condition that tells them apart may be missing. Identical values can stand only once. Activity calls are given as the source filed them. No rule for the calls is given here.

Experiment: liver-stage malaria parasite load reduction – cell-based, known kinase inhibitor set, luminescence, hepatoma host viability (AID 624392);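 also: infected cells incubated roughly two days before readout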
Settings: Plasmodium liver stage in hepatoma cells, luciferase luminescence, concentration not given here; liver cell % of control: measured here: host liver cell viability; parasite % of control: stronger effect = lower value

| Compound | parasite % of control | liver cell % of control [%] |
| --- | --- | --- |
| Nc1nc(-c2ccccn2)c(-c2ccc3ncccc3n2)s1 | 101% (inactive) | 94.7 |
| COc1cc(C)c(NC(=O)CN(C)C)cc1Nc1nc(Nc2cccc(F)c2C(N)=O)c2cc[nH]c2n1 | 550% (inactive) | 63 |
| CN(c1ccc(NC(=O)Nc2c(Cl)cccc2Cl)cc1)c1ccnc(Nc2cccc(CS(C)(=O)=O)c2)n1 | 130% (inactive) | 108 |
| COC(=O)Nc1nc2ccc(Oc3ccc(NC(=O)Nc4cc(C(F)(F)F)ccc4F)cc3)cc2s1 | 360% (inactive) | 100 |
| Fc1ccc(-c2cc(C3CNNC3c3ccccn3)ccn2)cc1 (stereo not given) | 60.9% (inactive) | 162 |
| COC(=O)Nc1nc2ccc(Oc3ccc(NC(=O)Nc4cccc(Br)c4)cc3)cc2[nH]1 | 247% (inactive) | 77.3 |
| CCC(=O)Nc1ccc(C)c(-c2ccc(C(=O)NCC3CC3)cc2)c1 | 136% (inactive) | 51.4 |
| Cc1nc(-c2ccccc2)n2nc(NCCCN3CCOCC3)ncc12 | 149% (inactive) | 97.3 |
| COc1cccc(-n2nc(C)c3c(N/N=C(\C)c4ccncc4)ncnc32)c1 | 124% (inactive) | 114 |
| N#Cc1ccc(Oc2nccc(-c3c(-c4ccc(F)cc4)ncn3C3CCNCC3)n2)cc1 | 142% (inactive) | 76.8 |
| CCN1CCC(CC(=O)Nc2n[nH]c3nc(-c4cccs4)c(Br)cc23)CC1 | 72.5% (inactive) | 76.8 |
| FC(F)(F)CNc1nccc(-c2cnn3ncccc23)n1 | 264% (inactive) | 95.3 |
| CCCN(CCS(C)(=O)=O)Cc1ccc(-c2ccc3ncnc(Nc4ccc(OCc5cccc(F)c5)c(Cl)c4)c3c2)o1 | 108% (inactive) | 100 |
| COc1cc(C)c(N(C)C(=O)CN(C)C)cc1Nc1nc(Nc2cccc(F)c2C(N)=O)c2cc[nH]c2n1 | 391% (inactive) | 71.5 |
| Nc1nccc(C#Cc2cncnc2Nc2ccc(OCc3cccc(F)c3)c(Cl)c2)n1 | 81.2% (inactive) | 107 |
| CN1CCC(n2cnc(-c3ccc(F)cc3)c2-c2ccnc(N)n2)CC1 | 168% (inactive) | 83.2 |
| COc1ccc(-c2nn3ncccc3c2-c2ccnc(Nc3ccc(Cl)c(C(F)(F)F)c3)n2)cc1 | 87.8% (inactive) | 101 |
| COc1ccc(-c2coc3ncnc(N)c23)cc1 | 116% (inactive) | 92.2 |
| O=C(Nc1n[nH]c2cc(-c3ccc(F)cc3)ccc12)C1CC1 | 140% (inactive) | 152 |
| Fc1ccc(-c2nn3ncccc3c2-c2ccnc(Nc3ccc4c(c3)OCCO4)n2)cc1 | 13.9% (inactive) | 90.5 |
| CCn1c(-c2nonc2N)nc2c(C#CC(C)(C)O)nc(OCCNC)cc21 | 239% (inactive) | 78.2 |
| CCn1c(-c2nonc2N)nc2c(C#CCN)ncc(OCCCN)c21 | 112% (inactive) | 63.5 |
| Cc1ccc(C(=O)NC2CC2)cc1-c1ccc2[nH]ncc2c1 | 126% (inactive) | 103 |
| COc1cc(N2CCN(C(C)C)CC2)ccc1Nc1nc(Nc2cccc(F)c2C(=O)O)c2cc[nH]c2n1 | 124% (inactive) | 115 |
| COc1ccccc1Nc1ncc(-c2ccccc2)o1 | 132% (inactive) | 121 |
| COC(=O)Nc1nc2ccc(S(=O)(=O)c3ccc(NC(=O)Nc4cc(C(F)(F)F)ccc4F)cc3)cc2[nH]1 | 100% (inactive) | 80 |

Experiment: altered dexamethasone sensitivity, NF-kB reporter, cell-based, luciferase, IL-1B stimulus (AID 624486);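 as to percent of negative control (+Dex): 100% = mean signal of vehicle control wells on the plate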
Settings: IL-1B + dexamethasone, luminescence; percent of negative control (+Dex): actives lie on both sides, concentration not given here; z-score: measured here: IL-1B alone, no Dex

| Compound | z-score | percent of negative control (+Dex) |
| --- | --- | --- |
| Cc1cc(-c2ccco2)cc(C)c1/C=C/c1cncc(-c2nn[nH]n2)c1 | 0.125 | 94% (inactive) |
| Cc1ccc(Nc2ccnc(Nc3cccc(C(N)=O)c3)n2)cc1O | 1.52 | 106% (inactive) |
| Clc1ccc(CNc2nccc(-c3cnn4ncccc34)n2)cc1 | -7.22 | 26.5% (active) |
| CCn1c(-c2nonc2N)nc2c(C#CC(C)(C)O)ncc(OC3CCNCC3)c21 | -0.435 | 89% (inactive) |
| O/N=C1/CCc2cc(-c3nc(C4CCNCC4)[nH]c3-c3ccncc3)ccc21 | 0.995 | 128% (inactive) |
| COc1cccc(-n2ncc3c(N/N=C/c4cccc(F)c4)ncnc32)c1 | 0.615 | 93.5% (inactive) |
| CCCN1CCC(Oc2cc(Nc3nc(Nc4cccc(F)c4C(N)=O)c4cc[nH]c4n3)c(OC)cc2Cl)CC1 | -0.445 | 77.5% (inactive) |
| CCOc1nccc2c1nc(-c1nonc1N)n2CC | -0.885 | 86% (inactive) |
| CCn1c(-c2nonc2N)nc2ccc(F)cc21 | -0.655 | 82.5% (inactive) |
| COc1cc(/C=N/Nc2ncnc3c2cnn3Cc2ccccc2)ccc1O | -0.18 | 85% (inactive) |
| NS(=O)(=O)c1ccc(N=Cc2c(O)[nH]c3ccc4ncsc4c23)cc1 | 0.655 and 0.01 | 112% (inactive) and 98.5% (inactive) |
| COc1cc2c(cc1Nc1nc(Nc3ccsc3C(N)=O)c3cc[nH]c3n1)N(C(=O)CN(C)C)CCC2(C)C | -0.245 | 91% (inactive) |
| c1cnn2ncc(-c3ccnc(NCCCN4CCOCC4)n3)c2c1 | -4.11 | 57% (inactive) |
| Nc1nc(-c2ccccn2)c(-c2ccc3ncccc3n2)s1 | -0.74 | 81.5% (inactive) |
| COc1cc(C)c(NC(=O)CN(C)C)cc1Nc1nc(Nc2cccc(F)c2C(N)=O)c2cc[nH]c2n1 | -0.195 | 93% (inactive) |
| CN(c1ccc(NC(=O)Nc2c(Cl)cccc2Cl)cc1)c1ccnc(Nc2cccc(CS(C)(=O)=O)c2)n1 | 3.88 | 134% (inactive) |
| COC(=O)Nc1nc2ccc(Oc3ccc(NC(=O)Nc4cc(C(F)(F)F)ccc4F)cc3)cc2s1 | -1.24 | 120% (inactive) |
| Fc1ccc(-c2cc(C3CNNC3c3ccccn3)ccn2)cc1 (stereo not given) | -1.07 | 81% (inactive) |
| COC(=O)Nc1nc2ccc(Oc3ccc(NC(=O)Nc4cccc(Br)c4)cc3)cc2[nH]1 | 0.65 | 104% (inactive) |
| CCC(=O)Nc1ccc(C)c(-c2ccc(C(=O)NCC3CC3)cc2)c1 | 1.16 | 103% (inactive) |

| Compound | z-score | percent of negative control (+Dex) |
| --- | --- | --- |
| Cc1nc(-c2ccccc2)n2nc(NCCCN3CCOCC3)ncc12 | 1.35 | 102% (inactive) |
| COc1cccc(-n2nc(C)c3c(N/N=C(\C)c4ccncc4)ncnc32)c1 | 0.765 | 100% (inactive) |
| N#Cc1ccc(Oc2nccc(-c3c(-c4ccc(F)cc4)ncn3C3CCNCC3)n2)cc1 | 0.29 | 90.5% (inactive) |
| CCN1CCC(CC(=O)Nc2n[nH]c3nc(-c4cccs4)c(Br)cc23)CC1 | -0.195 | 88% (inactive) |
| FC(F)(F)CNc1nccc(-c2cnn3ncccc23)n1 | -6.74 | 33.5% (active) |
| CCCN(CCS(C)(=O)=O)Cc1ccc(-c2ccc3ncnc(Nc4ccc(OCc5cccc(F)c5)c(Cl)c4)c3c2)o1 | -1.22 | 74.5% (inactive) |
| COc1cc(C)c(N(C)C(=O)CN(C)C)cc1Nc1nc(Nc2cccc(F)c2C(N)=O)c2cc[nH]c2n1 | 0.76 | 110% (inactive) |
| Nc1nccc(C#Cc2cncnc2Nc2ccc(OCc3cccc(F)c3)c(Cl)c2)n1 | -0.655 | 83.5% (inactive) |
| CN1CCC(n2cnc(-c3ccc(F)cc3)c2-c2ccnc(N)n2)CC1 | 2.09 | 107% (inactive) |
| COc1ccc(-c2nn3ncccc3c2-c2ccnc(Nc3ccc(Cl)c(C(F)(F)F)c3)n2)cc1 | 0.34 | 98% (inactive) |
| COc1ccc(-c2coc3ncnc(N)c23)cc1 | -0.765 | 84% (inactive) |
| O=C(Nc1n[nH]c2cc(-c3ccc(F)cc3)ccc12)C1CC1 | 1.05 | 115% (inactive) |
| Fc1ccc(-c2nn3ncccc3c2-c2ccnc(Nc3ccc4c(c3)OCCO4)n2)cc1 | -1.27 | 100% (inactive) |
| CCn1c(-c2nonc2N)nc2c(C#CC(C)(C)O)nc(OCCNC)cc21 | -0.295 | 83.5% (inactive) |
| CCn1c(-c2nonc2N)nc2c(C#CCN)ncc(OCCCN)c21 | -0.55 | 85% (inactive) |
| Cc1ccc(C(=O)NC2CC2)cc1-c1ccc2[nH]ncc2c1 | 0.41 | 102% (inactive) |
| COc1cc(N2CCN(C(C)C)CC2)ccc1Nc1nc(Nc2cccc(F)c2C(=O)O)c2cc[nH]c2n1 | -0.075 | 100% (inactive) |
| COc1ccccc1Nc1ncc(-c2ccccc2)o1 | 9.37 | 243% (active) |
| COC(=O)Nc1nc2ccc(S(=O)(=O)c3ccc(NC(=O)Nc4cc(C(F)(F)F)ccc4F)cc3)cc2[nH]1 | 0.105 | 86.5% (inactive) |
